# BoNT-F LC inh: BoNT/F light chain protease inhibitors, primary screen, biochemical, flow cytometry, MLPCN library; Botulinum neurotoxin type F light chain protease (Clostridium botulinum); Multiplex microsphere protease cleavage assay; inhibition, % at 10 µM; hit rate 0.22% among 360,000; AID 588497, 2011; in the data active means inhibition above about 35%, passing the limit was not always enough; inconclusive means no clear call, values can overlap the other calls; further: plate controls were buffer without enzyme for full effect and enzyme alone for no effect
# Anthrax LF inh2: Bacillus anthracis LF protease inhibitors, primary screen, biochemical, multiplex microsphere, MLPCN library; multiplex microsphere protease cleavage assay; Lethal factor (Bacillus anthracis), P15917; inhibition, % at 10 µM; hit rate 0.12% among 360,000; AID 588501, 2011; further: plate controls were buffer without enzyme for full effect and enzyme alone for no effect
# Bead autofluor: compound fluorescence in toxin protease inhibitor counterscreen. compound autofluorescence counterscreen, microsphere flow cytometry; hits give high values. fluorescence intensity (test concentration not listed). hit rate 3.1% among 360,000. AID 624483; in the data active means fluorescence intensity above about 16000; inconclusive means no clear call, values can overlap the other calls
# FBA Mtb inh: Mtb FBA enzyme inhibitors, primary screen, biochemical, fluorescence, strain H37Rv; purified M. tuberculosis FBA, fluorescence read-out; inhibition, % at 1 µM; AID 588726, 2011; Fructose-bisphosphate aldolase (Mycobacterium tuberculosis (strain ATCC 25618 / H37Rv)), …; hit rate 2.3% among 360,000; in the data active means inhibition above about 27%;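 further: 0% = vehicle and 100% = reference inhibitor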
# Target sequence (P9WQA3 whole entry, looked up): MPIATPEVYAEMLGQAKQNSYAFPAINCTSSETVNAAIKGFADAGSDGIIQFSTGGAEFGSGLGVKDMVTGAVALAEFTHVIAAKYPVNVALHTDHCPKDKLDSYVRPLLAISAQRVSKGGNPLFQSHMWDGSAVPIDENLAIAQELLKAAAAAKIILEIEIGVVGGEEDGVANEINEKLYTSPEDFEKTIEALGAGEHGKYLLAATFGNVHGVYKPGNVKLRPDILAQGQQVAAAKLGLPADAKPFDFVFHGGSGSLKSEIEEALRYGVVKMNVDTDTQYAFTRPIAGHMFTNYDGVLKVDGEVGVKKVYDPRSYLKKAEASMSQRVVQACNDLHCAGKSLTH
# GDH-TPI counter: GDH-TPI coupling enzyme inhibitors, primary screen, artefact control for M. tuberculosis FBA inhibitor project, biochemical, absorbance, full deck; GDH-TPI coupled enzyme counterscreen, NADH absorbance; inhibition, % at 4.8 µM; hit rate 1.2% among 360,000; AID 588335, 2011; in the data active means inhibition above about 30%;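 further: 0% = DMSO wells and 100% = wells lacking the enzyme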
# BoNT-A LC inh2: BoNT/A light chain protease inhibitors, primary screen, biochemical, flow cytometry, MLPCN library; multiplex microsphere protease substrate cleavage; Botulinum neurotoxin type A light chain protease (Clostridium botulinum A str. ATCC 3502); hit rate 0.17% among 360,000; inhibition, % at 10 µM; AID 588499, 2011; further: plate controls were buffer without enzyme for full effect and enzyme alone for no effect
# * = called active by the depositor; ? = inconclusive; · = not tested or not shown; + = active, no number; ! = not confirmed by another sample. Most compounds without a hit are left out; they make up all but 6.7% or so of the library. Unless noted, no stated cut-off is given here; in the data, active means inhibition above about 30%; inconclusive means no clear call, values can overlap the other calls; inactive means below that.
SMILES,BoNT-F LC inh,Anthrax LF inh2,Bead autofluor,FBA Mtb inh,GDH-TPI counter,BoNT-A LC inh2
CCN(CC)CCNC(=O)c1cc2c(-c3ccc(Cl)cc3)nn(C)c2s1,-24,-6,5808,136*,12,-1
CC1(C(=O)NS(=O)(=O)c2ccc(Cl)s2)CCN1C(=O)Cc1ccc(-c2ccccc2)cc1 (stereo not drawn),-7,-8,4067,-3,-3,0
Nc1ccc(N)c(C(=O)O)c1,-11,-20,4497,0,9,-4
Cc1nc2ccccn2c(=O)c1NC(=O)COc1ccccc1,3,6,3691,5,31*,0
COc1ccccc1Nc1nnc(C)c(=O)[nH]1,-2,-1,16456*,-3,-4,-1
COc1ccccc1CCC(=O)Nc1ccc2c(c1)c(=O)n(C)n2C,-1,-3,3548,189*,8,0
N=c1n(CCN2CCCC2)c2ccccc2n1CC(O)c1ccco1 (stereo not drawn),4,1,21466*,2,6,4
O=C(NCC(=O)N1CCN(c2cccc(Cl)c2)CC1)c1ccc(Br)o1,-2,-4,6206,3,1,-2
CCCC(=O)N1CCN(c2ccc([N+](=O)[O-])c(NC(C)c3ccccc3)c2)CC1 (stereo not drawn),-4,-3,16602*,-12,19,-1
CCCN1C(=O)/C(=C/c2ccc(N3CCCC3)c(C)c2)NC1=S,14,9,18761*,-11,5,11
O=C(O)c1cccc(Cn2c(Cl)c(/C=N/NC(=O)c3ccc(O)cc3)sc2=O)c1,-3,0,6279,-5,34*,0
O=C(c1ccc(Cl)cc1)N1CCC(c2nc(-c3cccs3)no2)CC1,-6,-1,23989*,-1,-6,-5
O=C(c1ccc(COc2ccccc2Cl)o1)N1CCN(c2ccccc2)CC1,-9,-5,5888,2,-2,-1
CC1=C(C(=O)N2CCOCC2)C(c2ccc(O)cc2)NC(=S)N1 (stereo not drawn),-5,1,2410,-2,6,-1
COc1cc(C2NC(C(=O)O)Cc3c2[nH]c2ccccc32)cc(OC)c1OC (stereo not drawn),1,0,12893,9,18,0
O=[N+]([O-])c1ccccc1/C=C/CN1CCSCC1,?,10,3131,4,18,3
CC1=NN(c2ccccc2)C(=O)/C1=C\N1CC(C)OC(C)C1 (stereo not drawn),0,-3,16159*,0,16,1
COc1ccccc1NC(=O)CSc1nnc(CC(=O)Nc2cccc(C(F)(F)F)c2)n1C,-5,-1,20559*,0,-3,-3
O=C(CCc1ccc(S(=O)(=O)N2CCOCC2)cc1)N1CCCC1,-3,-2,23425*,-1,-7,?
Cc1cccn2cc(-c3ccc(F)cc3)nc12,-2,-3,23835*,11,-2,-1
CCc1ccc(C(=O)NCc2ccc(Cl)cc2Cl)cc1,-5,4,11127,-1,3,0
Cc1ccc(-c2cc(C(=O)N/N=C/c3c[nH]c4ccccc34)[nH]n2)cc1,-1,-1,3823,0,20,-2
Cc1cc(S(=O)(=O)N(Cc2ccc(F)cc2)CC2CCCO2)ccc1-n1cnnn1 (stereo not drawn),-7,1,12739,-1,4,0
CCOCCCNC(=O)/C(C#N)=C/c1cc(Br)c(O)c(Br)c1,-8,4,3258,3,44*,0
COc1ccc(NC(=O)C2CC(c3ccc(OC)c(OC)c3)=NO2)cc1OC (stereo not drawn),-22,-8,10820,0,0,1
SMILES,BoNT-F LC inh,Anthrax LF inh2,Bead autofluor,FBA Mtb inh,GDH-TPI counter,BoNT-A LC inh2
CCC(C)NC(=O)CSc1nc2c(sc(=S)n2Cc2ccco2)c(=O)n1-c1ccccc1 (stereo not drawn),4,2,5479,0,20,0
CCOc1ccc(C(=O)Nc2nnc(S(=O)(=O)N(C)Cc3ccco3)s2)cc1,-7,0,4488,7,39*,-1
CC(NC(=O)COC(=O)c1ccc2c(c1)S(=O)(=O)N=C1CCCCCN12)C12CC3CC(CC(C3)C1)C2 (stereo not drawn),-3,-2,2221,-1,11,0
COc1ccc(-c2cc(C(F)(F)F)nc(S(C)(=O)=O)n2)cc1,-7,-3,7102,7,39*,-2
O=C(NCc1ccccn1)c1cccc([N+](=O)[O-])c1,-3,2,24684*,2,-2,-2
O=C1CSC(=S)N1/N=C/c1cccnc1,?,-6,3343,-4,57*,7
CCOC(=O)C1=C(O)c2ccccc2C(=O)/C1=C\c1ccc(CC)cc1,3,-3,21598*,1,6,6
COc1ccc(-c2c(C)n([O-])c(C)c(C)[n+]2=O)cc1OC,-23,-3,3706,2,8,-1
COc1ccc(C(=O)NCc2ccc(N3CCN(C(=O)OC(C)(C)C)CC3)cc2)cc1,-5,-2,22812*,2,11,-2
COCCN(CCOC)c1nc(-c2ccc([N+](=O)[O-])cc2)nc2ccccc12,?,7,3664,0,7,?
Cc1ccc(-n2c(C)cc(/C=N/NC(=O)c3ccc(CN4CCOCC4)cc3)c2C)cc1,-1,-3,19963*,1,21,2
O=C(/C=C/c1cccs1)NC1CCCC1,-10,-24,2808,-1,4,-3
C#CCOc1ccc(/C=C2/C(=O)N(c3cccc(C(=O)O)c3)N=C2C)cc1OC,35*,2,3037,-1,17,0
COc1ccc(/C=N/NS(=O)(=O)c2ccccc2)cc1OC,-6,-7,3546,-1,1,-2
CCOc1ccc2[nH]c(=O)c(C(c3nnnn3C3CCCCC3)N3CCN(CC)CC3)cc2c1 (stereo not drawn),-2,2,21002*,18,7,?
CCNc1ccc(C(=O)OCC(=O)c2cc(C)n(Cc3ccc4c(c3)OCO4)c2C)cc1[N+](=O)[O-],1,-1,2381,3,1,0
CSc1nsc(SC)c1NC(=O)OCC1CCCO1 (stereo not drawn),6,-2,21471*,7,-4,4
Cc1c(O)c(CN2CCCCC2)cc2c3c(c(=O)oc12)CCC3,-12,3,?,+,22,0
O=c1[nH]c(CSc2nnc(-c3ccncc3)n2Cc2ccco2)nc2ccccc12,-4,-1,22482*,0,4,?
CC(=O)Nc1ccc(S(=O)(=O)NCCSCc2cccc(Cl)c2)cc1,3,2,2168,0,-12,0
O=C(O)CCCCCN1C(=O)/C(=C\c2ccc(-c3ccc(Cl)cc3)o2)SC1=S,10,22,3516,1,9,43*
O=C(CSc1ncn[nH]1)Nc1ccc2c(c1)OCCO2,-2,-4,23582*,0,-11,-1
COC(=O)c1sccc1NC(=O)Nc1cc(C)ccc1OC,0,1,?,-4,4,-3
COc1cc(/C=C/c2cc(OC(C)=O)c3ccccc3n2)c(OC(C)=O)c([N+](=O)[O-])c1,3,-1,15538,-3,37*,3
Cc1cc(C)c(C(=O)C[n+]2cccc(C(N)=O)c2)c(C)c1,·,·,·,1,8,·
COc1ccccc1CNS(=O)(=O)c1ccc(Br)s1,6,1,3743,2,-2,-3
